# ChEMBL document CHEMBL4513216, “Probing the Open Global Health Chemical Diversity Library for Multistage-Active Starting Points for Next-Generation Antimalarials” (ACS Infect Dis, 2020)
# In all, about 69,000 compounds went through this assay and about 8,600 (12%) showed an effect of 50% or more. The sample as a whole holds a higher share of strong results than the screen did.
# Test system: Plasmodium berghei
# Assay: Screen against P. berghei liver stage (PbLuc), transformed with Luciferase, at 10uM
# Format: functional, HepG2
# Conditions: tested at 10 uM
row,SMILES,INHIBITION
1,COc1ccccc1CN1C[C@@H]2CN(Cc3cccnc3)CCO[C@@H]2C1,20.1%
2,Cc1ncsc1C(=O)NC1CCN(Cc2ccc(C(F)(F)F)cc2)CC1,62.6%
3,CC(C1CCN(Cc2cnn(C)c2C2CC2)CC1)N(C)C (configuration not stated),50.7%
4,c1cnc(N2CCO[C@H]3CN(CC4CCC4)C[C@H]32)cn1,62%
5,CCc1cnc(N2C[C@H]3CN(Cc4csc(C)n4)C(=O)[C@H]3C2)nc1,18.5%
6,Cc1sc(Br)cc1S(=O)(=O)NCCN,45%
7,Clc1cccc(-c2nc(CNC3CCc4ncnn4C3)co2)c1 (configuration not stated),49.8%
8,c1cnc(N2CCCC3(CCN(CC4CCC4)C3)C2)nc1 (configuration not stated),55.5%
9,CCCc1nc(C(C)(C)NC(=O)c2ccnn2C)no1,38.3%
10,CC(C)CNC(=O)CNc1c(NCc2ccco2)c(=O)c1=O,31.3%
11,CCCN1CCN(Cc2cn(CCC(N)=O)c3ccccc23)CC1,39.8%
12,c1ccc(CCc2n[nH]c(CCN3CCCCC3)n2)cc1,38.5%
13,CC(=O)Nc1nc(C2CCN(C(=O)c3cncs3)CC2)cs1,48.6%
14,CN1CCN(Cc2ccccc2CNC(=O)c2ccc(Br)cc2)CC1,33.2%
15,Cc1cnn(CC2CN(Cc3cccc(OCC(N)=O)c3)CCO2)c1 (configuration not stated),-2.4%
16,Cn1nc(COc2cccnc2)c2c1CCN(c1ncccn1)C2,53%
17,c1cncc(OCc2n[nH]c3c2CN(Cc2cccs2)C3)c1,51.2%
18,COc1ccccc1N1CCN(C(=O)CCn2ccc(C)n2)CC1,16.2%
19,COCC(NC(=O)c1cc[nH]n1)c1cccc(C(F)(F)F)c1 (configuration not stated),42.6%
20,Cc1cc(C)n(CC(=O)N2CCC(Nc3cccnn3)CC2)n1,-7.95%
21,COc1cccc(OCC(=O)N2CCC3(CC2)[C@H](O)C[C@@H]3OC)c1,-14.1%
22,CC(C)n1nccc1CN1Cc2nccn2CC1c1ccccc1 (configuration not stated),7.39%
23,COCCN1CC(C(=O)Nc2ccc3c(c2)CCC(=O)N3C)CC1=O (configuration not stated),-22.6%

row,SMILES,INHIBITION
1,O=C(c1cccs1)N1CCc2nnc(COc3cncnc3)n2CC1,28.2%
2,Cc1nc2ccccc2c(=O)n1CCCC(=O)N1CCNC(=O)CC1,4.37%
3,Cc1nc(CN2CCOC(Cn3cccn3)C2)no1 (configuration not stated),4.71%
4,Cc1ccc2c(c1)c(C)cc(=O)n2CCC#N,11.2%
5,CCn1ccnc1CN1CCN(CC(O)c2ccco2)CC1 (configuration not stated),10.55%
6,Cc1noc(C)c1CN1CCO[C@H]2CN(C(=O)C3CCOCC3)C[C@H]21,29.4%
7,Cc1cccnc1C(=O)N1CCC(Cc2cnc3[nH]ccc3c2)CC1,44.8%
8,CCC(C)NC(=O)c1nnn(-c2ccc(Br)cc2)n1 (configuration not stated),-10.6%
9,CCc1nc2ccccc2n1C(CC)C(=O)N(C)CCc1noc(C)n1 (configuration not stated),-4.12%
10,Cc1nc(CN(C)C2CCN(CCCc3ccccc3)C2)no1 (configuration not stated),-61.4%
11,CS(=O)(=O)Cc1ccc(Cl)cc1NCc1ccccc1F,38%
12,CC(=O)c1cccc(NC(=O)Cn2cc(-c3ccccc3)ncc2=O)c1,17%
13,CO[C@@H]1CCC[C@@H](N(C)C(=O)c2cc(F)ccc2F)[C@H]1O,-10.4%
14,O=C(C1CC1)N1C[C@@H](F)[C@@H](OCc2nc3ccccc3o2)C1,13.1%
15,CN1CCN(c2ncc(CNCCCc3cccc(F)c3)cn2)CC1,46.8%
16,CCS(=O)(=O)N1CC[C@H]2[C@H]1CC(=O)N2Cc1csc(C)n1,-10.3%
17,O=C(c1cncc(NCC2COc3ccccc3C2)n1)N1CCCC1 (configuration not stated),33.7%
18,O=C1[C@H]2CN(Cc3cccs3)C[C@H]2CN1CCN1CCCC1,9.97%
19,Cc1cc(NC(=O)N2CCN(C)CC2C)n(Cc2ccccc2)n1 (configuration not stated),43.4%
20,CC(C)N(C)C[C@H]1OC[C@@H]2CCN(Cc3cccc(C#N)c3)C[C@@H]21,23.3%
21,CC(C)NC(=O)NCc1ccc(C(=O)NC(C)Cn2cccn2)cc1 (configuration not stated),3.73%
22,CN(C)c1ccc(C(CNS(=O)(=O)c2cccs2)N2CCCC2)cc1 (configuration not stated),67.6%
23,CC(Cc1ccco1)NC(=O)CCn1cccn1 (configuration not stated),38.6%

row,SMILES,INHIBITION
1,Cc1cc(C)nc(Nc2cc(C)nc(C3CCN(C(C)C)C3)n2)n1 (configuration not stated),11.685%
2,Cc1ccc(C(=O)NCC(C)Cn2ccnc2C)c(=O)[nH]1 (configuration not stated),55.5%
3,O=c1[nH]c2cn(-c3cccc(F)c3)c(=O)n2n1Cc1ccccc1Cl,20.6%
4,c1ccc(NC[C@@H]2CCC[C@@H]3CN(Cc4nccs4)C[C@@H]32)nc1,51.2%
5,CC(=O)N1CCCN(c2nccc(-c3cn(C)nc3C)n2)CC1,4.2%
6,CN(C(=O)CCc1ccncc1)C1CCCN(CCc2ccccc2)C1 (configuration not stated),-8.07%
7,CC(C)N1CCC(Nc2ccn(Cc3ccccn3)n2)C1=O (configuration not stated),38.7%
8,O=C(NCc1ccccc1CN1CCOCC1)c1ccc(Br)cc1F,62.3%
9,N#CCCCN1CCCC1Cc1ccccc1 (configuration not stated),53.6%
10,CC(C(=O)NC1CC1)N1CCN(Cc2ccn(C)c(=O)c2)CC1 (configuration not stated),7.42%
11,Cc1cc(F)c(S(=O)(=O)Nc2ccn(CCCC#N)n2)cc1F,30.5%
12,COCC(=O)N1CC2=CC(C)(C)COc3ccc(OC)c(c32)C1,48%
13,O=C(O)[C@@H]1CN(C(=O)CSCC2CC2)C[C@H]1c1ccccn1,-87%
14,NC(=O)C1CCCN1C1CCN(C(=O)c2cccc3c2OCO3)CC1 (configuration not stated),8.59%
15,CC1CN(Cc2noc(C3CC3)n2)CCN1Cc1nccn1C (configuration not stated),55.9%
16,CC(C)N(Cc1ccccn1)Cc1nc2c(cnn2C)c(=O)[nH]1,25.65%
17,c1ccc(CN2CCc3ncnc(-c4ccncc4)c3CC2)nc1,46.2%
18,COc1ccc(CC(C)(O)CNC(=O)Cc2ccc(F)cc2)cc1 (configuration not stated),77.6%
19,Cc1noc(C)c1CN1CC2(CCN(Cc3c[nH]cn3)CC2)CC1=O,-27.6%
20,Cc1nccn1-c1ccc(CNS(=O)(=O)N2CCCCC2C)cn1 (configuration not stated),43.9%
21,CCCn1nnnc1COc1cc(OC)ccc1C(N)=O,-15%
